# Screens (PubChem BioAssay)
# Shown is part of a subset that was picked to be rich in hits.
# Cycloheximide cs: Cycloheximide Counterscreen for Small Molecule Inhibitors of Shiga Toxin | AID 2314, 2010 | max response, % | cell reporter, cycloheximide protein synthesis inhibition counterscreen | 300,000 compounds, 12% hits; in the data active = max response mostly above about 13%, no sharp cut-off; inactive = mostly below about 14%; note: read at 38.3 µM for the half of the compounds with a filed dose; 0% is about no effect
# Shiga inhibitor: A qHTS for Small Molecule Inhibitors of Shiga Toxin; Vero cells, Shiga toxin protein synthesis inhibition reporter; inhibition, % at 38.7 µM; 290,000 compounds, 9.2% hits; in the data active = inhibition mostly above about 28%, no sharp cut-off; inactive = mostly below about 43%; note: 0% is about no effect
# TbPYK inhibitor: qHTS of Trypanosoma Brucei Inhibitors; 410,000 compounds, 0.12% hits; AID 624173, 2012; Potency, µM (titrated, usually from 76.8 µM), inactives show at the top dose activity, negative = inhibition, most hits filed as inhibitors; TbPYK enzyme, Kinase-Glo Plus ATP luminescence, 45 min; pyruvate kinase (Trypanosoma brucei), Q57TT1; note: potency is the fitted concentration of half-maximal effect; % is set by controls: 0 for no effect and ±100 for the full control effect; nearly all actives have a fitted effect of over 50% in size
#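 Luminescence from Kinase-Glo Plus, added after a 45-minute room-temperature reaction, served as the end-point read-out. The enzyme and substrate were preincubated with compound before ADP (130 uM final) initiated turnover. Concentration-effect curves came from normalized qHTS data.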
# RE007 growth inh: qHTS Assay for Inhibitors of the HIV-1 protein Vpr. S. pombe RE007 Vpr strain, BacTiter-Glo ATP luminescence, 24 h. Potency, µM (top dose mostly 92.2 µM), inactives show top-dose activity change, negative = less growth, actives largely listed as inhibitors. 360,000 compounds, 0.21% hits. AID 651644, 2012; active = well fitted falling curve with a large enough effect; inconclusive = small, poorly fitted or top-dose-only effect; inactive = no such curve, though single readings can be large or run the other way; note: potency is the fitted concentration of half-maximal effect; % is set by controls: 0 for no effect and ±100 for the full control effect; nearly all actives have a fitted effect of over 50% in size
#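 Fission yeast strain RE007, carrying one chromosomally integrated HIV-1 vpr copy, was seeded at OD 0.01 in PMG+AL medium with 23 nL pinned compound. After 24 h at 30 °C and 99% humidity, viability was read by BacTiter-Glo luminescence.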
# LmPK inh: qHTS Assay for Inhibitors of Leishmania Mexicana Pyruvate Kinase (LmPK) | Q27686 | purified LmPK, Kinase-Glo ATP luminescence, 1 h | Potency, µM (top dose mostly 57.5 µM), for inactives: top-dose activity change, negative = inhibition, hits mostly inhibitors | 290,000 compounds, 0.37% hits | AID 1721, 2009; note: potency is the fitted concentration of half-maximal effect; % is set by controls: 0 for no effect and ±100 for the full control effect
#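 ATP generated from ADP (0.1 mM) and PEP (0.5 mM) by 0.1 nM LmPK over 1 h at room temperature (pH 7.2 imidazole buffer) was detected by coupled luciferase luminescence. Values were normalized to uninhibited and no-enzyme wells.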
# Giardia FBPA inh: qHTS Assay for Inhibitors of Fructose-1,6-bisphosphate Aldolase from Giardia Lamblia | A8B2U2 | purified Giardia FBPA | Potency, µM (doses to about 59.6 µM), inactives show at the top dose activity, negative = inhibition, most hits filed as inhibitors | 290,000 compounds, 0.71% hits; note: potency is the fitted concentration of half-maximal effect; % is set by controls: 0 for no effect and ±100 for the full control effect; nearly all actives have a fitted effect of over 55% in size
# Target sequence (A8B2U2 whole entry, looked up): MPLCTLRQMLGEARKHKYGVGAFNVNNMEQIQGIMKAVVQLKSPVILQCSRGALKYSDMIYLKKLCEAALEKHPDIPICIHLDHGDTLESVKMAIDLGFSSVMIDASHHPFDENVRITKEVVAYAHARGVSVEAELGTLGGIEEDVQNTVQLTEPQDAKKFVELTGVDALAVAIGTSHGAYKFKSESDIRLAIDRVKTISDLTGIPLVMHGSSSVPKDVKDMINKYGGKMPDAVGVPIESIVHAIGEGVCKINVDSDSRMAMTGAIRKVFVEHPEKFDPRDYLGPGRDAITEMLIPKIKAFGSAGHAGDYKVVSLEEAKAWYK
#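 40 nM FBPA preincubated 10 min at RT with compound (up to 57.5 uM final), then substrate plus GAPDH/TPI/NAD/arsenate coupling and diaphorase/resazurin added. Fluorescence read after 20 min at RT, 525/598 nm.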
# The depositor's hits bear a star; ? = inconclusive; nt = no result shown; [ ] = remark or other dose. Unless noted, calls come from the whole dose curve; as a rule, active = well fitted curve in the direction sought with a large enough effect; inconclusive = small, poorly fitted or top-dose-only effect, or another doubt; inactive = no such curve, though single readings can be large; an effect the other way counts as inactive or inconclusive.
SMILES,Cycloheximide cs,Shiga inhibitor,TbPYK inhibitor,RE007 growth inh,LmPK inh,Giardia FBPA inh
O=C(c1cnccn1)N1CCC2(CC1)CCN(C(c1ccccc1)c1ccccc1)CC2,nt,nt,-4.8%,nt,nt,1.3%
COc1ccc(-c2cn(-c3ccc(C)cc3)c(S(=O)(=O)CC(=O)Nc3ccccc3)n2)cc1,nt,nt,-2.6%,nt,nt,nt
Oc1c(Cl)cc(Cl)cc1CN1CCN(Cc2ccccc2)CC1,20.1*,27.8,-13.1%,5.6%,-2.5%,-13.3%
O=C(CCn1cccn1)Nc1ccc2c(c1)OCCO2,56.8*,91.9*,-5.9%,-5.3%,-8.3%,nt
CC1(C)CC(=O)C2=C(C1)Nc1ccccc1NC2c1cc(Cl)ccc1O (configuration not stated),6.9,1.8,-3.5%,-18.8%,3.3%,-0.3%
NC(=O)c1ccc(C(F)(F)F)n(Cc2ccc(Cl)cc2)c1=O,24.7*,-8.4,-4.5%,6.9%,1.2%,-0.7%
Cc1ccc(C(=O)O/N=C(\N)c2nonc2N)cc1,46.9*,50.9*,?,?,3.98µM*,0.8%
O=C(CSc1nnc(-c2cccs2)o1)N1CCOCC1,-2.2,-5.3,-2.8%,-5.8%,1.8%,-5.0%
COc1ccccc1N1CCN(C(=O)c2cc(-c3ccc(F)cc3)[nH]c2C)CC1,6.7,-4.4,-7.1%,4.1%,-4.1%,-1.2%
CCCC(=O)Nc1ccc(-c2nc3cc(C)ccc3o2)cc1,31.4*,70.3*,-1.7%,-23.4%,-3.1%,2.0%
CCc1ccc(NC(=O)C2C3C=CC(C4CC34)C2C(=O)O)cc1 (configuration not stated),13.9*,19.1,-4.1%,-0.1%,-5.5%,-0.2%
CCCOc1cccc(C(=O)NC(=S)Nc2cccc(C(F)(F)F)c2)c1,-0.6,27.9,4.3%,4.1%,6.1%,-15.0%
Cc1cccc(Nc2nc(-c3ccccc3)c(C(=O)Nc3cccnc3)s2)c1,33.4*,48.0*,-17.3%,-3.3%,4.6%,-11.8%
Cc1cc(C(=O)Nc2nnc(C(F)(F)F)s2)cs1,18.2*,8.7,2.5%,-25.6%,1.1%,?
Cc1ccc(-n2c(=O)c3oc4ccccc4c3n(CC(=O)Nc3ccc(F)c(Cl)c3)c2=O)cc1C,nt,nt,3.3%,nt,nt,nt
CCOc1ccc2ccccc2c1/C=N/NC(=O)c1cc(C)[nH]n1,-2.7,-4.8,0.2%,-1.9%,-2.8%,-12.4%
COc1ccc(C(=O)Nc2nc3ccccc3s2)c(OC)c1,-7.0,-20.4,?,?,-13.6%,-2.3%
CCCSc1nnc2c(n1)OC(c1sccc1C)Nc1ccccc1-2 (configuration not stated),40.6*,65.7*,-3.0%,nt,nt,nt
CCOc1cccc(C(=O)N(Cc2ccc(C)o2)C2CCS(=O)(=O)C2)c1 (configuration not stated),nt,nt,-3.4%,nt,nt,nt
CC(C)CCNC(=O)c1ccc2nc(CCc3ccccc3)oc2c1,nt,nt,-1.8%,nt,nt,nt
CCn1ccc2c(OCC(=O)Nc3ccc(OC)cc3OC)cccc2c1=O,nt,nt,1.3%,nt,nt,nt
Cc1oc2ccc(O)c(CN(C)Cc3ccccc3)c2c1C(=O)Nc1cccc(Cl)c1C,nt,nt,-4.7%,nt,nt,nt
COC(=O)c1cc2c(cc1N)OCCO2,25.4*,25.8,0.9%,-11.4%,-15.9%,?
COc1ccccc1Nc1nc(N)nc(CSC(=S)N2CCC(C)CC2)n1,43.2*,31.2,-1.4%,11.3%,3.9%,0.2%
CC(=O)c1sc(Nc2cccc3ccccc23)nc1C,nt,nt,1.2%,1.7%,nt,nt
SMILES,Cycloheximide cs,Shiga inhibitor,TbPYK inhibitor,RE007 growth inh,LmPK inh,Giardia FBPA inh
CC(/C=C/c1ccco1)=N/NC(=O)Cc1cccs1,14.3*,-29.6,-8.3%,-24.5%,-1.3%,-1.0%
O=C(Nc1ccc(S(=O)(=O)N2CCCCCC2)cc1)c1[nH]ncc1[N+](=O)[O-],27.8*,55.9*,nt,nt,4.6%,nt
CCCN1CCC(Oc2cccc(C(=O)NCCc3ccccc3)c2)CC1,56.4*,72.2*,-9.9%,23.4%,-9.9%,nt
Cc1nnc(N(C)C(=O)c2ccc3c(c2)OCO3)s1,1.7,1.5,-2.3%,10.2%,8.2%,1.5%
COc1ccccc1Nc1nc(N)nc(CSC(=S)N2CCCCC2C)n1 (configuration not stated),43.2*,42.7*,1.1%,-11.4%,4.5%,-16.0%
CC(C)CO/N=C1/C[C@@H](O)[C@@H](O)[C@@H]2[C@@H]3C(=O)N(c4cccc(Oc5ccccc5)c4)C(=O)[C@H]3CC[C@H]12,nt,nt,nt,nt,nt,1.0%[12.9 µM]
